Results on twelve compounds are retold here after PubChem BioAssay (NCATS).

Inconclusive results are not listed. Active and inactive are the calls of the source. Calls follow the shape of the dose curve; as a rule, active = well fitted inhibition curve with a large enough effect; inconclusive = small, poorly fitted or top-dose-only effect; inactive = flat fitted curve, though single readings scatter.

Assay in all cases: qHTS profiling for inhibitors of Plasmodium falciparum proliferation (AID 504749); also: nearly all actives have a fitted effect of over 60% in size
Conditions in all cases: P. falciparum in erythrocytes, SYBR Green DNA, 72 h; series mostly up to 28.7 µM
Background: Quantitative high-throughput screening tests each substance at several concentrations.

For one test, the system named is CP192. In outline:
(§1)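 Three-day growth assay of blood-stage parasites in erythrocytes (0.3% parasitemia, 2.5% hematocrit) at 37 C, 5% CO2, quantified by SYBR Green DNA staining after overnight detergent lysis.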

For another test, the system named is CP237. In short, it runs like this: as §1
In another test the test system is CP247. In outline: as §1
Another test relates to CP250. In outline:
as §1

Another test deals with CP260. In short, it runs like this: as §1
The next test concerns ATS95. In outline: as §1
The subject of another test is C2A. In outline: as §1
The next test deals with CP185. In short, it runs like this: as §1
For a further test, the system named is CP194. In outline: as §1
The next test relates to CP201. In short, it runs like this: as §1
A further test deals with CP203. In outline: as §1
The test system of the next test is CP211. In outline:
as §1

For another test, the system named is CP215. In outline: as §1
The next test deals with CP217. In outline: as §1
A further test deals with CP238. In short, it runs like this: as §1
A further test has as its system CP252. In outline: as §1
In another test the test system is CP256. In outline:
as §1

Another test deals with CP262. In short, it runs like this:
as §1

The next test concerns CP191. In short, it runs like this: as §1
A further test relates to CP265. In outline: as §1
Potency is read from the fitted curve at half-maximal effect.

As to `Nc1ccc(N)cc1`, the Potency result in the test with CP192, in the test with CP237 and in the test with CP260 was “inactive” in each case. Further, the Potency in the test with CP247 is 8.91 µM (active); in the test with CP250 it was 12.6 µM (active).
Regarding `OC(O)C(Cl)(Cl)Cl`, the Potency result with ATS95, in the test with C2A, with CP185, in the test with CP192, with CP194 and with CP201 was “inactive” each time. Besides, the Potency result in the test on CP203, in the test on CP211, in the test on CP215, with CP217, in the test with CP237 and in the test on CP238 was “inactive” in each case. Further, the Potency result with CP247, in the test with CP250, in the test on CP252, in the test on CP256, in the test with CP260 and in the test on CP262 was “inactive” each time.
For `CC[C@]1(O)CC[C@H]2[C@@H]3CCC4=CCCC[C@@H]4[C@H]3CC[C@@]21C`, in the test on C2A, the Potency was 0.891 µM (active). Further, the Potency result with CP192, in the test with CP194, in the test with CP201, in the test on CP203, with CP211 and with CP215 was “inactive” in each case. Besides, the Potency entry with CP237, in the test with CP238, with CP247, in the test with CP252, in the test with CP260 and in the test with CP262 was “inactive” throughout.
As for `C[C@]12C=CC(=O)C=C1CC[C@@H]1[C@@H]2CC[C@@]2(C)[C@H]1CC[C@]2(C)O`, the Potency entry in the test on ATS95, with C2A, in the test with CP185, in the test with CP191, in the test with CP217 and in the test with CP237 was “inactive” in each case. In addition, the Potency entry in the test with CP238, in the test on CP247, in the test on CP250, with CP252, with CP256 and in the test on CP260 was “inactive” throughout. The Potency entry in the test on CP262 and in the test with CP265 was “inactive” in each case.
For `O=c1n(Cl)c(=O)n(Cl)c(=O)n1Cl`, the Potency result with ATS95, in the test on C2A, in the test with CP185, in the test with CP191, with CP192 and in the test with CP194 was “inactive” in each case. For the same compound, the Potency entry with CP201, with CP203, in the test on CP211, with CP215, in the test on CP217 and in the test with CP237 was “inactive” throughout. In addition, the Potency result in the test on CP238, in the test on CP247, in the test on CP250, in the test with CP252, in the test with CP256 and in the test with CP260 was “inactive” throughout. The Potency result in the test on CP262 and with CP265 was “inactive” in each case.
Turning to `N#Cc1nn(-c2c(Cl)cc(C(F)(F)F)cc2Cl)c(N)c1S(=O)C(F)(F)F` (stereo unspecified), the Potency with ATS95 is 12.6 µM (active); with C2A it was 8.91 µM (active); with CP191, 6.31 µM (active); in the test with CP194, 15.1 µM (active); in the test on CP201 it was 13.5 µM (active); in the test on CP217, 8.91 µM (active). Moreover, the Potency with CP237 is 5.01 µM (active); in the test on CP250 it was 11.2 µM (active); with CP260, 8.91 µM (active); in the test with CP262, 10.7 µM (active).
As for `C#C[C@]1(O)CC[C@H]2[C@@H]3CCC4=CC(=O)CCC4=C3C=C[C@@]21CC`, the Potency is 10 µM (active) in the test on ATS95, 3.16 µM (active) with CP191, 0.178 µM (active) in the test with CP237 and 3.55 µM (active) with CP247. Moreover, the Potency result with CP192 and with CP211 was “inactive” in each case.
`CC(C)(O)C(Cl)(Cl)Cl`: the Potency in the test with ATS95 is 10 µM (active); in the test with CP191, 3.16 µM (active); in the test on CP203, 10.7 µM (active); in the test with CP215, 8.49 µM (active); with CP237 it was 3.16 µM (active); in the test with CP238 it was 10 µM (active). The Potency with CP247 was 10 µM (active); in the test with CP250 it was 12.6 µM (active); in the test on CP256, 10 µM (active); in the test with CP260, 3.55 µM (active); in the test on CP265, 2.51 µM (active). The Potency result in the test on CP262 was “inactive”.
For `C[C@]12Cc3nonc3C[C@@H]1CC[C@@H]1[C@@H]2CC[C@@]2(C)[C@H]1CC[C@]2(C)O`, the Potency result with ATS95, with C2A, with CP185, in the test on CP191, with CP192 and in the test with CP201 was “inactive” each time. Also, the Potency entry in the test with CP203, with CP211, with CP215, in the test with CP237, with CP238 and in the test on CP247 was “inactive” throughout. The Potency entry in the test with CP250, in the test on CP252, in the test on CP256, with CP260, with CP262 and in the test on CP265 was “inactive” in each case.
On to `CCN(CC)CCOC(=O)C(C)(c1ccccc1)c1ccccc1`, for which the Potency entry with C2A, in the test on CP192 and in the test on CP201 was “inactive” throughout. Moreover, in the test with CP203, the Potency was 7.57 µM (active).
Regarding `Oc1ccc2[nH]cc(CCCCN3CC=C(c4ccccc4)CC3)c2c1`, the Potency was 5.62 µM (active) with CP237 and 7.08 µM (active) with CP247.
As for `ClC1=C(Cl)C2(Cl)C(CBr)CC1(Cl)C2(Cl)Cl` (stereo unspecified), the Potency result in the test with ATS95, with C2A, with CP185, in the test with CP191, with CP192 and in the test on CP194 was “inactive” throughout. Besides, the Potency result with CP201, in the test with CP203, in the test on CP211, with CP215, in the test with CP217 and with CP237 was “inactive” each time. The Potency result in the test with CP238, in the test with CP247, in the test with CP250, in the test on CP252, in the test with CP256 and with CP262 was “inactive” in each case. The Potency result in the test with CP265 was “inactive”.
